Many of the other results were omitted from the sample, so hits are more common in it than they were.
GIRK2 activator – Activates human GIRK2-containing potassium channels | P48051 | activation (% efficacy), % for hits at 37.5 µM | HEK293 GIRK2/NPY4 cells, thallium flux fluorescence | AID 1259324 | 34,000 tested, under 10 active;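 active = primary screen hit, no activity in plain HEK293 cells, and in GIRK2-only cells above 5% efficacy rising with concentration; inactive = the rest, including fluorescent compounds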;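 also: efficacy is normalized control-subtracted fluorescence 15 s after thallium addition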
Target sequence (P48051 whole entry, looked up): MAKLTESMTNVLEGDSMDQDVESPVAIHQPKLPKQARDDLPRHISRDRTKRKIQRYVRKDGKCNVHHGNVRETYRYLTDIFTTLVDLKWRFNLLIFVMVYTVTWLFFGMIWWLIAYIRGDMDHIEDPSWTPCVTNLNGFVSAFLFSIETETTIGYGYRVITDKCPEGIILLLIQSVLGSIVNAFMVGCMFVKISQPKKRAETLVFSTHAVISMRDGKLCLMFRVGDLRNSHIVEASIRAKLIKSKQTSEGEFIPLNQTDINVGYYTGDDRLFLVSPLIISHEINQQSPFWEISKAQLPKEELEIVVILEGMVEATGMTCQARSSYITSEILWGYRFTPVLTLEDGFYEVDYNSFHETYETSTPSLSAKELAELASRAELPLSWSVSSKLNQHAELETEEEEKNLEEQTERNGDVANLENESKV
AMPAR-TARP mod – modulators of AMPA receptor GluA2-stargazin complexes; calls only at 30 µM; O88602+P19491; HEK293 GluA2+stargazin, membrane potential dye (FDSS), glutamate EC50; hits were called plate by plate, in both directions; 40,000 tested, 3.5% active;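 active = any of four per-well response measures lying three or more SD from its plate-wide compound average, in either direction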
* hit, by the source's call; i = inactive; . = no result shown; + = active, no number.

SMILES	GIRK2 activator	AMPAR-TARP mod
O=C(CCCc1ccccc1)NCC#CCN1CCc2ccccc2C1	i	+
CS(=O)(=O)c1ccc(CC(=O)N2CCN(c3nc4ccc([N+](=O)[O-])cc4s3)CC2)cc1	i	i
Cc1cc(C)c(S(=O)(=O)Nc2ccc(CC(=O)N3CCC(O)CC3)cc2)c(C)c1	i	i
Cc1ccc(S(=O)(=O)N2CCN(CCn3cccn3)CC2)c(C)c1	i	+
COc1ccc(S(=O)(=O)NCC(O)c2ccc(C(F)(F)F)cc2)cc1Cl (stereo not given)	.	+
O=C(COc1ccccc1)NCCN1CCn2cc(OCc3ccccc3)c(=O)cc2C1=O	i	i
CCOc1ccc(C(=O)NCC(c2ccc(F)cc2)N2CCOCC2)cc1OCC (stereo not given)	.	i
COC(=O)C1=C(C)NC(=O)NC1c1ccccc1OCc1ccccc1 (stereo not given)	.	i
CCN(C(=O)Cn1cc(-c2ccc(C)cc2)c(N2CCOCC2)n1)c1cccc(C)c1	i	.
Cc1ccc(CC(=O)N(CCc2cccs2)c2nc3ccc(S(C)(=O)=O)cc3s2)c(C)c1	i	i
COc1cccc(NC(=O)CSc2nccn(-c3cc(C)cc(C)c3)c2=O)c1	.	i
Cn1c(=O)c2cc(C(=O)NCC3CCCO3)sc2n(C)c1=O (stereo not given)	i	i
O=S(=O)(c1cccs1)N1CCC(c2nc(-c3cccs3)no2)CC1	i	.
O=C(Cc1ccc(NS(=O)(=O)C2CCCCC2)cc1)NCc1cccs1	i	i
COC(=O)c1ccc2nc(NC(=O)C3CCCCC3)sc2c1	i	i
CCCc1nnsc1C(=O)Nc1ccc2c(c1)CN(C(=O)c1ccco1)CC2	i	i
CCC(=O)N1CCN(c2ncnc3c2nnn3-c2cccc(OC)c2)CC1	.	i
CN(CCCC(N)=O)S(=O)(=O)c1ccc2c(c1)C(=O)c1ccccc1C2=O	.	+
COc1cccc(OC)c1C(=O)NCC(c1cccs1)N1CCOCC1 (stereo not given)	i	i
O=C(CCn1c(=O)sc2ccccc21)NCCCN1CCOCC1	i	i
CCS(=O)(=O)c1ccc(C(=O)Nc2sc(C(=O)OC)c(C)c2C#N)cc1	i	+
COc1cccc(N2C(=O)c3cccc4c(N5CCCCCC5)ccc(c34)C2=O)c1	.	i
COc1ccc(S(=O)(=O)NCC#CCN2CCc3ccccc3C2)cc1C	i	+
CC(C)c1ccccc1OCCOCC(O)CN1CCN(Cc2ccc3c(c2)OCO3)CC1 (stereo not given)	.	i
Cn1cccc1C(CNS(=O)(=O)c1ccc(C(C)(C)C)cc1)N1CCOCC1 (stereo not given)	i	i
SMILES	GIRK2 activator	AMPAR-TARP mod
CCOc1ccc(OCCNC(=O)Cc2cccc3ccccc23)cc1	i	i
CC(C)CCNC(=O)Cc1csc(Nc2ccc(F)cc2)n1	i	i
Cc1cc(C)c(NC2=C/C(=N/S(=O)(=O)c3cccs3)c3ccccc3C2=O)c(C)c1	.	+
CCCCn1c(SCc2nc(-c3cc(OC)cc(OC)c3)no2)nc2ccsc2c1=O	i	i
CC(C)n1ccc(C(=O)N(Cc2ccccn2)c2nc3c(Cl)cccc3s2)n1	i	+
Cc1ccc2nc(N3CCN(C(=O)Cc4ccc(S(C)(=O)=O)cc4)CC3)sc2c1	.	i
CC(=O)c1cccc(NC(=O)CCc2csc(NS(=O)(=O)c3ccccc3)n2)c1	i	+
Cc1onc(-c2ccccc2Cl)c1C(=O)NCCc1csc2nc(-c3cccc(F)c3)nn12	i	i
COc1ccc(C(=O)CSc2ccnc3c2c(=O)n(C)c(=O)n3C)cc1	i	i
O=C(Cc1cccc2ccccc12)NCC1CCN(c2ncccn2)CC1	i	i
CC(C)S(=O)(=O)c1cccc(C(=O)Nc2nnc(-c3ccc4c(c3)OCCO4)o2)c1	i	i
CCOc1cc(/C=C/c2ccc3cccc(O)c3n2)cc(Br)c1O	.	i
COc1cc(C)ccc1OCC(=O)N1CCN(c2ccc3nnc(C)n3n2)CC1	i	+
Cc1ccc(Cn2c(=O)c3c(nc4oc(-c5ccc(F)cc5)cn43)n(C)c2=O)cc1	i	+
CCOC(=O)CCC(=O)Nc1cccc(N2CCCC2=O)c1	i	i
O=C(Nc1ccc(Br)cc1)c1ccc(=O)n(Cc2cccc([N+](=O)[O-])c2)c1	i	+
CN1CCc2c(sc(NC(=O)c3ccc(Cl)cc3)c2-c2nc3ccccc3s2)C1	.	i
Cn1c(=O)c2c(SCc3ccccc3)ccnc2n(C)c1=O	i	i
COc1cccc(C(=O)Nc2ccc3c(c2)CCC(=O)N3Cc2ccccc2)c1	i	i
CN1CCN(CC(O)COCCOc2ccc(Br)cc2)CC1 (stereo not given)	i	i
CC(=O)N1CCc2c(sc3nc(SCc4cccc([N+](=O)[O-])c4)n(Cc4ccco4)c(=O)c23)C1	i	+
CN1C(=O)C(C)(C)COc2cc(NC(=O)c3ccc4nsnc4c3)ccc21	i	+
